This is one part of a sample in which hits are shown more often than they occur.
Sm TGR inh: inhibitors of Schistosoma mansoni thioredoxin glutathione reductase; Q962Y6; Potency, µM (doses to about 114 µM), for inactives: at the top dose activity change, negative = inhibition, hits mostly inhibitors; AID 485364; purified TGR, DTNB reduction, TNB absorbance 405 nm; actives 3% (n = 360,000); also: potency is read from the fitted curve at half-maximal effect; % is scaled to controls: 0 for no effect and ±100 for the full control effect; nearly all actives have a fitted effect of over 60% in size
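TGR 20 nM + NADPH 100 uM (dispensed conc.), cpd preinc 15 min RT; start with NADPH (500 uM addition) then DTNB (15 mM addition). Kinetic TNB absorbance, 405 nm filter. Four-parameter Hill fit across titration.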
CHX counter: counter-screen hit for Shiga toxin inhibitors, cycloheximide; AID 2314; actives 12% (n = 300,000); max response, %; cell reporter, cycloheximide protein synthesis inhibition counterscreen; in the data active = max response mostly above about 13%, no sharp cut-off; inactive = mostly below about 14%; also: read at 38.3 µM for the half of the compounds with a filed dose; 0% is about no effect
Shiga inhibitor: blocks Shiga toxin action in Vero cells. Vero cells, Shiga toxin protein synthesis inhibition reporter. inhibition, % at 38.7 µM. actives 9.2% (n = 290,000). AID 2315; in the data active = inhibition mostly above about 28%, no sharp cut-off; inactive = mostly below about 43%; also: 0% is about no effect
LmPK inhibitor: blocks Leishmania mexicana pyruvate kinase activity | Q27686 | purified LmPK, Kinase-Glo ATP luminescence, 1 h | Potency, µM (series often up to 57.5 µM), without a hit: at the highest dose activity change, negative = inhibition, actives largely listed as inhibitors | actives 0.37% (n = 290,000) | AID 1721; also: potency is read from the fitted curve at half-maximal effect; % is scaled to controls: 0 for no effect and ±100 for the full control effect
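qHTS format; LmPK 0.1 nM; substrates PEP 0.5 mM and ADP 0.1 mM. One-hour room-temperature incubation, then coupled luciferase luminescence; 0.5 nM enzyme wells mark activation.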
Giardia FBPA inh: blocks Giardia fructose-bisphosphate aldolase activity; purified Giardia FBPA; A8B2U2; actives 0.71% (n = 290,000); Potency, µM (top dose mostly 59.6 µM), without a hit: top-dose activity, negative = inhibition, actives largely listed as inhibitors; also: potency is read from the fitted curve at half-maximal effect; % is scaled to controls: 0 for no effect and ±100 for the full control effect; nearly all actives have a fitted effect of over 55% in size
Target sequence (A8B2U2 whole entry, looked up): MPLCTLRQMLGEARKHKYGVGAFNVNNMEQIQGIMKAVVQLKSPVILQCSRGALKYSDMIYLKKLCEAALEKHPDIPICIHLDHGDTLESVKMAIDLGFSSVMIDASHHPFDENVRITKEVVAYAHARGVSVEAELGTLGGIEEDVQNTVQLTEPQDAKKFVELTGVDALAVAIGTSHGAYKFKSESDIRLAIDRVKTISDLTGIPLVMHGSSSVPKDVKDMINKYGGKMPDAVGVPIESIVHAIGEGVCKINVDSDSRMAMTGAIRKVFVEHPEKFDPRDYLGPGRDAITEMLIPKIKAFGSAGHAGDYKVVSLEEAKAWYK
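Giardia FBPA (40 nM reagent) was preincubated 10 min at RT with compound (up to 57.5 uM final), then substrate plus GAPDH/TPI/NAD/arsenate coupling system with diaphorase/resazurin was added; resorufin fluorescence (525/598 nm) was read after 20 min.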
TbPYK inhibitor: inhibitors of Trypanosoma brucei pyruvate kinase | actives 0.12% (n = 410,000) | Q57TT1 | Potency, µM (titrated, usually from 76.8 µM), for inactives: at the highest dose activity, negative = inhibition, hits mostly inhibitors | TbPYK enzyme, Kinase-Glo Plus ATP luminescence, 45 min | AID 624173; also: potency is read from the fitted curve at half-maximal effect; % is scaled to controls: 0 for no effect and ±100 for the full control effect; nearly all actives have a fitted effect of over 50% in size
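Glycolytic pyruvate kinase of T. brucei was incubated with substrate, test compound and 130 uM ADP for 45 minutes at room temperature. Luminescent Kinase-Glo Plus signal was measured after 10 minutes.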
* hit, by the source's call; u = inconclusive; x = no result given; [ ] = remark or other dose. Unless noted, calls follow the shape of the dose curve; as a rule, active = well fitted curve in the direction sought with a large enough effect; inconclusive = small, poorly fitted or top-dose-only effect, or another doubt; inactive = no such curve, though single readings can be large; an effect the other way counts as inactive or inconclusive.

SMILES	Sm TGR inh	CHX counter	Shiga inhibitor	LmPK inhibitor	Giardia FBPA inh	TbPYK inhibitor
COc1cccc(CN(C(=O)c2ccco2)C2CCS(=O)(=O)C2)c1 (configuration not stated)	-5.1%	-1.1	-4.0	-2.0%	x	-6.1%
CCCCOc1ccc(C(=O)Nc2ccc3c(c2)OCO3)cc1	9.5%	17.8*	24.4	-1.0%	0.6%	-1.8%
CCOC(=O)N1CCc2c(sc(NC(=O)c3ccc(S(=O)(=O)N4CCCC4)cc3)c2C#N)C1	-17.8%	0.4	1.7	5.9%	-12.4%	u
O=C(Nc1cccc2c1CCCC2)c1cc(C2CCCCN2C(=O)c2cccs2)on1 (configuration not stated)	x	x	x	x	x	-4.9%
CS(=O)(=O)N1CCc2cc(C(=O)Nc3ccccc3Cl)ccc21	1.0%	26.7*	37.5	-5.4%	-2.0%	6.5%
Cc1ccc([N+](=O)[O-])cc1NC(=S)NC(=O)CC(C)(C)C	0.1%	3.7	14.9	1.5%	2.3%	2.5%
c1ccc(CCNc2nc3ccccc3s2)cc1	23.3%	66.8*	84.6*	12.4%	-3.3%	-4.6%
COCCN1CCN(C(=O)c2cc(COc3cc(C)ccc3C)on2)CC1	-26.0%	39.0*	81.2*	-0.6%	-15.4%	0.1%
COC(=O)c1cc2occc2n1Cc1nc(-c2ccccc2)oc1C	0.6%	x	x	x	x	2.8%
CCCCN1C(=O)C(=O)N(CC(=O)Nc2cc(S(=O)(=O)N(C)C)ccc2C)C1=O	-3.8%	x	x	x	x	-1.0%
Cc1cccc(C)c1NC(=O)N1CCN(c2nc3ccccc3s2)CC1	6.8%	1.0	24.2	0.4%	3.8%	-0.6%
CS(=O)(=O)c1ccc(Cl)c(NC(=O)CCN2C(=O)C3CC=CCC3C2=O)c1 (configuration not stated)	-17.6%	x	x	x	x	3.9%
CC(=O)NC(c1cc(Cl)c2cccnc2c1O)C1CC1 (configuration not stated)	-19.4%	x	x	x	x	4.9%
CSc1n[nH]c(NCc2ccc(C)cc2)n1	-5.7%	40.4*	72.4*	5.5%	0.7%	-4.4%
FC(F)C(F)(F)c1cc(-c2ccccc2)n[nH]1	8.5%	19.7*	29.0	5.6%	-0.9%	-3.5%
O=C(Cc1sc(Nc2ccccc2)nc1-c1ccccc1)NCc1ccccc1	-32.2%	31.0*	63.5*	2.7%	-11.8%	-16.7%
COc1ccc(C(=O)NNC(=O)c2cccc(F)c2)cc1	3.7%	25.7*	68.4*	2.5%	u	-5.5%
CCOC(=O)Cc1csc(Nc2ccc(Cl)cc2)n1	-3.5%	48.1*	11.0*	0.7%	1.7%	3.3%
COc1ccc(CC(=O)NC(C)c2nnc(SCC(=O)c3ccc(OC)cc3)n2C)cc1 (configuration not stated)	-1.0%	-1.1	2.6	-0.7%	1.0%	5.4%
COc1ccc(OC)c(NC(=O)c2ccc(OC3CSC3)cc2)c1	10.7%	20.6*	28.2	1.4%	-1.9%	-0.1%
COc1ccc(OC)c(C(C)NC(=O)C(C)n2cc([N+](=O)[O-])cn2)c1 (configuration not stated)	-5.6%	x	x	x	x	0.0%
COC(=O)[C@H](Cc1ccccc1)NC(=O)N1CCC(C)CC1	-4.4%	9.1	-10.3	1.2%	1.6%	1.7%
O=C1CC(c2ccccc2)CC(=O)C1CS(=O)(=O)c1ccccc1 (configuration not stated)	0.708µM*	-1.5	-8.6	-0.6%	-29.5%	-21.6%
OC1CCN(Cc2ccc(OCc3ccccc3)cc2)CC1	7.8%	19.4*	x	4.2%	-11.5%	3.5%
COc1ccc(-c2noc(N3CCC(C(=O)NCc4ccc(Cl)cc4)CC3)n2)cc1	-0.1%	0.5	0.9	-1.3%	4.8%	-16.5%
SMILES	Sm TGR inh	CHX counter	Shiga inhibitor	LmPK inhibitor	Giardia FBPA inh	TbPYK inhibitor
Clc1ccccc1-c1nc(NC2CCNCC2)c2ccccc2n1	x	x	x	x	-3.3%	x
COc1ccc(NC(=O)C2CCCN(S(=O)(=O)c3ccc4c(c3)CCCN4C(C)=O)C2)cc1Cl (configuration not stated)	-7.7%	0.5	32.8	8.9%	x	-5.0%
Cc1cccc(/C(N)=N/OC(=O)N2CCOCC2)c1	16.6%	23.6*	101.0*	u	-2.2%	0.0%
COc1cc(-c2nc3ccccn3c2NCC2CCCO2)ccc1O (configuration not stated)	-29.2%	-3.4	14.4	-5.2%	-29.2%	2.3%
Cn1c(CNc2ccccc2)nc2ccccc21	2.9%	36.6*	67.0*	u	-2.0%	-0.8%
Cc1ccc2c(c1)sc1nc(=O)n(-c3cccc(Cl)c3)c(=O)n12	4.2%	19.4*	28.8	2.0%	12.3%	-8.4%
O=Cc1ccc(OCc2ccccn2)cc1	-3.9%	21.5*	39.5*	u	6.2%	-7.1%
COc1ccc(S(=O)(=O)N2CCCC(C(=O)NCCN3CCOCC3)C2)cc1C (configuration not stated)	-8.8%	-5.1	-3.9	-3.1%	-1.5%	1.8%
CC(=O)N1CC=CC1(CC(C)C)C(=O)NCCc1c[nH]c2ccccc12 (configuration not stated)	-13.1%	2.2	-4.3	0.3%	-0.2%	-15.1%
O=C(CCC(=O)Nc1ccccc1)N/N=C/c1cccnc1	15.6%	-0.3	-10.2	-7.5%	3.5%	24.2%
O=C(Nc1nc2c(F)cc(F)cc2s1)C1CC1	14.2%	44.1*	84.7*	0.9%	17.0%	3.5%
O=C(NNC(=S)Nc1ccc(Cl)cc1)c1ccccc1	0.3%	27.1*	56.9*	-6.9%	x	-5.8%
CC1CCc2onc(C(=O)NCc3ccco3)c2C1 (configuration not stated)	-1.4%	37.6*	85.1*	-4.2%	-1.9%	-1.9%
COC(=O)N1C2=C(c3ccccc3[C@@H]1CC(=O)Nc1ccc(Br)cc1)[C@@H]1C(=O)N(c3ccccc3)C(=O)[C@@H]1[C@H](C)C2	x	x	x	-3.1%[11.5 µM]	-0.7%[12.9 µM]	x
COc1ccc(-c2nnc(SCc3cccc(C#N)c3)o2)cc1	48.1%	8.5	31.2	2.0%	-3.6%	0.0%
C#CCOCCOCCOCCNc1nc(N2CCN(C(=O)CCCCCCCCCCNC(=O)Cn3cc(C[C@@H](C)O)nn3)CC2)nc(N2CCN(C(=O)CCCCCCCCCCNC(=O)[C@@H](CCC(=O)O)n3cc(CCCCCN)nn3)CC2)n1	-16.9%	x	x	x	x	2.6%
Cc1ccccc1-n1c(-c2csc3ccccc23)n[nH]c1=S	-0.1%	0.3	12.6	14.1µM*	6.6%	u
COc1ccc(-c2nc(Cn3c(SCc4ccc(C)cc4)nc4cccnc43)c(C)o2)cc1OC	5.3%	x	x	x	x	4.3%
O=C(Nc1ccc(Cl)cc1)c1ccc(OC2CSC2)cc1	-4.0%	18.0*	66.0	-1.6%	4.0%	0.1%
CCCCn1c(C)c(C(=O)OCC)c2c(CN3CCOCC3)c(O)ccc21	39.8µM*	-4.3	-3.2	2.1%	-1.9%	1.1%
O=C(Cn1c(-c2ccccc2)c[n+]2ccsc12)c1ccccc1	1.1%	3.2	-1.8	9.6%	3.1%	-8.1%

Source: PubChem BioAssay
